Screening results: PubChem, National Center for Advancing Translational Sciences (NCATS)
PNC inhibitor – perinucleolar compartment assembly inhibition | 140,000 tested, 3.1% active | activity change (PNC), negative = inhibition, % at 10 µM | PC3M PTB-GFP, PNC prevalence imaging, 16 h; active compounds read low;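 active = readout at or below -70, meaning at least 70% loss of cells showing the perinucleolar compartment, a nuclear body marking cancer cells; inconclusive = readout between -30 and a set limit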;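 also: plate controls were DMSO wells for no effect and camptothecin positive control wells for full effect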
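Read-out is percentage of cells bearing a perinucleolar compartment, from automated 20x imaging of fixed, Hoechst-stained PC3M PTB-GFP cells. Cells were seeded 4 h, then exposed 16 h to compound (23 nl of library stock) in duplicate plates.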
IMPase Li inh – IMPase inhibition in cells with lithium potentiation; 210,000 tested, 0.35% active; CHO-M1 cells, IP1 TR-FRET (IP-One), carbachol + lithium; Potency, µM (doses to about 59.4 µM), for inactives: top-dose activity, negative = IMPase inhibition, usual class: inhibitors; AID 1457;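 also: IP1 builds up when IMPase is blocked and the TR-FRET signal falls; potency is read from the fitted curve at half-maximal effect; plate controls were basal vehicle for no effect and high inhibitor control for full effect; nearly all actives have a fitted effect of over 50% in size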
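Steps: plate 2000 CHO-M1 cells per well and culture 16–30 h; add compound and lithium; incubate 30 min, 37C; add d2-IP1 tracer and Eu cryptate anti-IP1 antibody in lysis buffer; read after 10 min at room temperature.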
HPGD block – inhibitors of human 15-hydroxyprostaglandin dehydrogenase (HPGD). Potency, µM, inactives show top-dose activity change, negative = inhibition, hits mostly inhibitors. AID 894. 150,000 tested, 4.3% active. P15428. purified HPGD, NADH fluorescence kinetic, PGE2 substrate; active = well fitted inhibition curve with a large enough effect, not every such curve was filed as active; inconclusive = small, poorly fitted or top-dose-only effect, or another doubt; inactive = no such curve, though single readings can be large or run the other way; also: potency is read from the fitted curve at half-maximal effect
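NADH formation kinetics: reaction with 30 uM PGE2 and 1 mM NAD+ (final), 20 nM enzyme, Tris-HCl pH 8 with Tween 20, after 15 min compound preincubation at room temperature. Fluorescence change, last versus first of five reads.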
ALDH1A1 block – blocks purified human ALDH1A1 activity | P00352 | Purified ALDH1A1, NADH fluorescence, propionaldehyde substrate | Potency, µM (titrated, usually from 75.3 µM), inactives show top-dose activity, negative = inhibition, hits mostly inhibitors | 220,000 tested, 7.3% active; active = well fitted inhibition curve with a large enough effect, not every such curve was filed as active; inconclusive = small, poorly fitted or top-dose-only effect, or another doubt; inactive = no such curve, though single readings can be large or run the other way;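 also: potency is read from the fitted curve at half-maximal effect; plate controls were no enzyme wells and a reference inhibitor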
IMPase cell inh – IMPase inhibition in cells. CHO-M1 cells, IP1 accumulation, HTRF TR-FRET ratio. inhibition (IP1 accumulation), % at 46.1 µM. 120,000 tested, under 10 active. P97697; active = well fitted curve in the direction sought with a large enough effect in the signal ratio, not every such curve was filed as active; inconclusive = small, poorly fitted or top-dose-only effect, or a change in a side signal; inactive = no such curve, though single readings can be large or run the other way; the % refers to the signal ratio;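 also: cells stimulated with carbachol in lithium chloride buffer; plate controls were DMSO basal wells for no effect and reference inhibitor wells for full effect; higher means more IMPase inhibition seen as more IP1 and lower FRET ratio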
Target sequence (P97697 whole entry, looked up): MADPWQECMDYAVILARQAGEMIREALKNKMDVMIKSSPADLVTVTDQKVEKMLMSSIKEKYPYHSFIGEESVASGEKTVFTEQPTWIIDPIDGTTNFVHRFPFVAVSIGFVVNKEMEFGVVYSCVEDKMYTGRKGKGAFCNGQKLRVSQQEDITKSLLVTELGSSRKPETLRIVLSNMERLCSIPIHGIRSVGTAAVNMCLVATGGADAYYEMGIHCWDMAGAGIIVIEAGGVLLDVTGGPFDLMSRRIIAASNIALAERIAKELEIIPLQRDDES
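In this qHTS, compounds (final up to 46 uM) act on CHO-M1 cells that are then activated through the M1 receptor with carbachol, in pH 7.4 buffer containing 50 mM LiCl, for 30 min. IP1 accumulation is quantified by the IP-One immunoassay.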
NPSR antagonist – neuropeptide S receptor (human) antagonism, cAMP; Q6W5P4; CHO-NPSR cells, cAMP TR-FRET, antagonist mode; Potency, µM (highest dose often 38.3 µM), inactives show at the highest dose activity change, negative = inhibition, hits mostly inhibitors; 220,000 tested, 1% active; AID 1461; also: potency is read from the fitted curve at half-maximal effect; nearly all actives have a fitted effect of over 50% in size
Target sequence (Q6W5P4 whole entry, looked up): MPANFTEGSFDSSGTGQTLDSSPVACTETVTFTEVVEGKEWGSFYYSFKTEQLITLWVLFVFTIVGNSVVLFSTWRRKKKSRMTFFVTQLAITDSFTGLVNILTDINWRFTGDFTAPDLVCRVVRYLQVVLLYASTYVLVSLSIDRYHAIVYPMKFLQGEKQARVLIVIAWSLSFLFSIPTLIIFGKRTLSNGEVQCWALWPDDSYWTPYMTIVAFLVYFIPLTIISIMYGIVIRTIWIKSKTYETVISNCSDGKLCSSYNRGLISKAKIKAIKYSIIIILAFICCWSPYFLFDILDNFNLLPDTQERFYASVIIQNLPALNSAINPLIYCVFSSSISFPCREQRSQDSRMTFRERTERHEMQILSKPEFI
* marks the source's active call; other numbers are inactive results; ? = inconclusive; . = no result shown; [ ] = remark or other dose. Shown are actives, neighbours in structure and some others; about 11% of the full set was active somewhere. Unless noted, calls follow the shape of the dose curve; as a rule, active = well fitted curve in the direction sought with a large enough effect; inconclusive = small, poorly fitted or top-dose-only effect, or another doubt; inactive = no such curve, though single readings can be large; an effect the other way counts as inactive or inconclusive. Unless noted, % is scaled to controls: 0 for no effect and ±100 for the full control effect.

SMILES	PNC inhibitor	IMPase Li inh	HPGD block	ALDH1A1 block	IMPase cell inh	NPSR antagonist
CS(=O)(=O)Nc1ccccc1C(=O)Nc1ccccc1Cl	26.9	0.9%	?	2.1%	-4.4	7.0%[46.1 µM]
Cc1cc(C)cc(OCC(=O)OCC(=O)NCc2ccco2)c1	10.8	0.3%[38.3 µM]	-5.8%	35.5µM*	8.4	-4.9%[46.1 µM]
O=C(CSc1nc2ccccc2[nH]1)N1CCN(c2ccc(F)cc2)CC1	32.9	8.5%[38.3 µM]	-10.8%	25.1µM*	14.0	-17.9%[46.1 µM]
CC1(C)CC2CC(C)(CN2C(=O)Cc2ccccc2)C1 (stereo not drawn)	-24.5	-3.5%	?	?	10.7	-6.2%[46.1 µM]
Cc1cccc2sc(NNC(=O)C3COc4ccccc4O3)nc12 (stereo not drawn)	?	9.2%	28.2µM*	-4.3%	.	-16.7%
Cc1sc(NC(=S)NC(=O)C(C)(C)C)c(C(N)=O)c1C	13.6	-2.4%[38.3 µM]	?	7.94µM*	3.7	-7.5%[46.1 µM]
Cn1c2ccccc2c2c(C(=O)N3CCN(c4ccccc4)CC3)cn(C3CCCC3)c(=O)c21	-113.4*	27.4%[38.3 µM]	?	?	-7.8	?
O=C(N/N=C\C=C\c1ccco1)C1COc2ccccc2O1 (stereo not drawn)	.	.	.	.	.	-7.9%
Cc1ccc(C2(c3ccc(C)cc3)CC2C(=O)Nc2ccc([N+](=O)[O-])cc2O)cc1 (stereo not drawn)	-17.8	26.2%[38.3 µM]	14.1µM*	-9.1%	5.5	?
COCCNC(=O)c1ccc(N(C)S(=O)(=O)c2ccc(OC)c(OC)c2)cc1	161.8	-0.9%	6.31µM*	-13.3%	-7.8	-1.5%[46.1 µM]
COc1ccc(C2C=C(c3ccc(Br)cc3)Nc3nc(N4C(=O)CCC4=O)nn32)cc1 (stereo not drawn)	12.2	0.8%[38.3 µM]	?	?	-11.1	-11.0%[46.1 µM]
CCN1C(=O)C2(C(C#N)=C(N)Oc3n[nH]c(-c4ccccc4)c32)c2ccccc21 (stereo not drawn)	23.1	17.3%[38.3 µM]	-0.2%	-0.4%	-2.0	-1.7%[46.1 µM]
O=C(/C=C/c1ccc([N+](=O)[O-])s1)N1CCCCC1	.	5.8%	.	28.2µM*	.	-28.4%
O=C(Cc1ccccc1)Nc1ccc(Br)c(Cl)c1	-82.1*	12.1%	-21.1%	15.8µM*	.	-13.9%
CCOC(=O)c1sc(=NC(=O)c2cccc(OC)c2)n(C)c1C	12.7	.	.	9.0%	1.3	10µM*
COc1ccc(C(=O)Nc2cc(C)cc(C)c2)cc1S(=O)(=O)N1CCOCC1	32.8	-10.0%[38.3 µM]	-4.5%	6.3%	2.4	-11.3%[46.1 µM]
CCC1(CC)NC(=O)N(CC(=O)Nc2sc3c(c2C(N)=O)CCC3)C1=O	26.9	17.9%[38.3 µM]	?	22.4µM*	9.3	-7.9%[46.1 µM]
CCc1cccc(CC)c1NC(=O)c1cccc(NC(=O)c2ccccc2)c1	28.1	2.5%[38.3 µM]	-0.6%	5.0%	4.8	-23.8%[46.1 µM]
O=[N+]([O-])c1cc(-c2n[nH]c(-c3ccccc3)n2)cc([N+](=O)[O-])c1	?	0.7%[38.3 µM]	-2.4%	1.8%	-0.5	-5.0%[46.1 µM]
O=C1COc2ccc(C(=O)COC(=O)Cn3cnc4ccccc43)cc2N1	?	17.9%[38.3 µM]	-11.8%	28.2µM*	6.1	-1.3%[46.1 µM]
O=C(OCn1nnc2ccccc2c1=O)C1CCN(S(=O)(=O)c2cccs2)CC1	-100.0*	-0.3%	-7.6%	3.8%	-0.2	-7.9%[46.1 µM]
N=c1n(CC(=O)c2ccc([N+](=O)[O-])cc2)c2ccccc2n1Cc1ccccc1	-8.6	6.1%	-5.0%	-11.1%	-1.3	-18.7%
COc1ccc(NC(=O)/C(C#N)=C/c2c(C)nn(-c3ccc(F)cc3)c2Cl)cc1Cl	-83.4*	-18.8%	-13.4%	8.7%	.	-37.0%
CCCC(=O)Nc1nnc(-c2ccc3c(c2)OCCO3)o1	.	-4.8%	.	-7.1%	.	14.8%
Cc1ccccc1Cn1ccc(NC(=O)c2cnn3c(C(F)(F)F)cc(-c4ccco4)nc23)n1	5.3	50.4%[38.3 µM]	-12.6%	-3.6%	4.0	-12.1%[46.1 µM]
SMILES	PNC inhibitor	IMPase Li inh	HPGD block	ALDH1A1 block	IMPase cell inh	NPSR antagonist
Cn1c(-[n+]2c(-c3ccccc3)cc(-c3ccccc3)cc2-c2ccccc2)nc2cc([N+](=O)[O-])ccc21	4.4	.	.	?	?	10µM*
Cc1oc(=O)c(NC(=O)c2cccc(Cl)c2)cc1C(=O)c1ccccc1	39.6	0.6%[38.3 µM]	31.6µM*	8.91µM*	3.3	7.94µM*
N#Cc1c(/N=C/C=C/c2ccccc2)sc2c1CCCC2	20.5	-3.2%[38.3 µM]	22.4µM*	7.94µM*	-1.8	-1.6%[46.1 µM]
CCN(c1ccc(NC(=O)COC(=O)CCc2cc(OC)c(OC)c(OC)c2)cc1)C(C)C	.	12.3%	.	17.8µM*	.	-12.5%
CS(=O)(=O)N1CCN(c2ccccc2NC(=O)c2ccc(Br)o2)CC1	-24.7	1.1%[38.3 µM]	-6.9%	3.16µM*	1.6	-16.5%[46.1 µM]
CCOC(=O)CSc1nc2c(c(=O)n1-c1ccc(OCC)cc1)SCC2	30.6	25.0%[38.3 µM]	-2.3%	8.1%	-2.4	-12.8%[46.1 µM]
CN(C)c1ccc(/C=C/c2cccc[n+]2[O-])cc1	.	.	.	.	.	-3.0%
Cc1ccc(-n2nc(C)c3c2NC2=C(C(=O)CC(C)(C)C2)C3c2ccccc2OCC(=O)O)cc1 (stereo not drawn)	.	-5.1%	.	?	.	-59.1%
CCOc1ccc2[nH]c(=O)c(CN(Cc3cccs3)Cc3nnnn3C(C)(C)CC)cc2c1	-12.2	14.0%[38.3 µM]	-28.1%	?	7.6	?
COc1ccc(N(CC(=O)Nc2cccc(SC)c2)S(C)(=O)=O)cc1	0.0	2.2%[38.3 µM]	-3.5%	12.4%	5.4	-1.5%[46.1 µM]
C=CCOC(=O)C1=C(C)Nc2nnnn2C1c1cccs1 (stereo not drawn)	?	-1.8%[38.3 µM]	-16.1%	6.31µM*	3.1	6.7%[46.1 µM]
COc1cc2c(cc1OC)CN(C(=O)NS(=O)(=O)c1ccc(C)cc1)CC2	?	21.2%[38.3 µM]	?	?	-12.7	-3.6%[46.1 µM]
O=C(O)c1ccc2c(c1)CCC2	.	-6.5%	.	18.6%	.	3.7%
O=C(CCC(=O)OCc1cccc([N+](=O)[O-])c1)Nc1ccc(F)cc1	.	5.2%	.	-8.7%	.	11.6%
O=C(Nc1ccc2oc(-c3ccccc3)nc2c1)c1ccc2ccccc2c1	.	.	.	.	-6.6	.
COC(=O)c1ncn(C2OC(COC(C)=O)C(OC(C)=O)C2OC(C)=O)n1 (stereo not drawn)	?	-2.0%	4.4%	0.8%	.	4.4%
O=C(N/N=C/c1ccco1)c1cccc(N2Cc3ccccc3C2)c1	.	3.3%	.	20µM*	.	11.8%
CCCCCC(=O)N1CC2(CC(c3cccc(NC(=O)COc4ccc(Cl)cc4)c3)=NO2)C[C@@H]1C(N)=O (stereo partly drawn)	.	.	.	.	.	-15.3%
O=C(COC(=O)C1CCN(S(=O)(=O)c2cccs2)CC1)c1ccccc1	.	-2.2%	.	-0.3%	.	-1.6%
